In the supplement of paper PMC6555819:

tested on: PPARg DBDmut IVT, anti-PPARg (DBD mutation: PPARg1 K132A/R137A, NR concentration 270 nM); assay: PBM binding z-score (relative to random genomic background probes); higher = stronger binding; sequences stand for … in GC…GCGATTGACAGCGTAGAATGAAGG
Summary of the method: (§1)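 Regression normalization was applied to scanned fluorescence from custom Agilent 4×180K protein-binding microarrays. Before scanning, arrays were incubated 1 h with ligand-free nuclear receptor dimers, and binding was detected with antibodies against each partner (one per run). Binding z-scores use the random background probes as reference.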

Compared with CCTAGTTGGTCAAGGTCACGCACGCTATAGGTAC, GATACAGGGTCATCTAGAGGCCAGAGTATGGAAA is lower in PBM binding z-score: 0.558 for the first, 0.0112 for the second.

First: AGTCAAAGTTCACTAGGTTACGTAAGATTCAGCT
Second: CCAGACAGGTGAAAGGTAACTCACTCTGGTACGC
The PBM binding z-score of the first is higher: 1.2 for the first, 0.145 for the second.

First: ATCTCTAGGTGAAAGTTCAGTGAATCCCGAGGAT
Second: CAAACTAGGTCAAGGTCAAATTCGGTTTGTGCCA
The PBM binding z-score of the first is lower: 0.994 for the first, 3.07 for the second.

First: CAAACTAGGTCACGAAAGGTCAAAATCGAATGAC
Second: CCTACTGGGCCAAGGTCATTGACCAGTCAAAGCA
The PBM binding z-score of the first is higher: 2.48 for the first, -1.06 for the second.

First: TTAACAAGGTGAAAGGTCGTTGATGCACGCCTTG
Second: CCTGCTCGGTCAATGGTCAGCTAAAGCAGCTCGC
The PBM binding z-score of the first is higher: 0.131 for the first, -1.21 for the second.

Compared with CGTCAAAGTTCAAGGTAATGTAACAGAAAGCAGC, CAAACTAGGTCAAAGGTCAAAGACGAGCCAACCA is higher in PBM binding z-score: 0.686 for the first, 7.03 for the second.

Going from CCTACTGGGCCATTGAGAGGTCATTGATCATATG to CCTGCTAGTTCATGGTCAGCTAATCTACAGTATG, the PBM binding z-score falls from 0.0836 to -0.632.

Compared with TCTAGTTCGTCACGGAGGTCACACACGACGGGTA, AGAATGAGGTTAGCAAAGATCAGGGAAACGCTTG is lower in PBM binding z-score: 0.867 for the first, 0.613 for the second.

First: TAGCCTAGGTCATTCAGGGGCTAGTATAGAAAGC
Second: ACTCGGAGGACAAAGGTAAGAGCTACGCCAGTGA
The PBM binding z-score of the first is higher: 0.573 for the first, -1.09 for the second.

Going from TCATATAGGTAATCAGGTGAAAGTCCGTAAGTTA to CCTACTGGGCCAAAGGTCATTGACTCCAATGCTC, the PBM binding z-score falls from 1.86 to 0.152.

Compared with AAATGTAGGTTAAGGGTCATTCAGGTTGGTTCGC, GGAACTAGGGCAAAGTTGATAGCATCTGTCGACG is higher in PBM binding z-score: 2.05 for the first, 2.6 for the second.

Compared with CAAACTAGGTCAAGGGGTCAAAGTCCGCTTCCCG, ATCGAAAGGTCGTGAGGTGAGTACACAGAAAGGC is lower in PBM binding z-score: 1.52 for the first, 0.897 for the second.

First: CGAACTAGTTCAAGGACAGTGAATCTCCGCACGC
Second: CCTGCTAGTTCAATGGTCAGCTAAAGCAGCTCGC
The PBM binding z-score of the first is higher: -0.503 for the first, -1.19 for the second.

Compared with ATATGTAGGTTAGCGGGGGTCATTCAGACTAGGC, CGTCCAAGGTCAGCAGGTGAGTGAAAGCGACGTG is lower in PBM binding z-score: 9.65 for the first, -0.746 for the second.

Going from TAGCCTCGGTCATTGGGCCAGTATAGTACGCATC to GCTAGTTGGTCAGTAAATGGTCACACACCGGTCG, the PBM binding z-score rises from -0.786 to 0.192.

Compared with AGACAAAGTTCAGGACGAGGTAACGTAAAGCACG, CGCACTAGGTCATTGACAGGACAGTGAATAGTAA is higher in PBM binding z-score: 0.977 for the first, 3.71 for the second.

Going from ATGGAAAGGTCGTGAGGTGAGTATACAGAAAGGC to ATATCTAGGTAAAAGTTCAGTGAATCCCGAGGAT, the PBM binding z-score falls from 1.59 to 1.42.

Compared with CCTACTGGGCCGAGGTCATTGATCAGTCAAAGCA, TTACCAAAGTGAAAGGTCGTTGATGCACGCCTTG is higher in PBM binding z-score: -1.27 for the first, 0.436 for the second.

First: CCTAGTAGGTTATGGGGCATTCAGGCAACGGTGA
Second: AGTCAAAGTTCATCTGGGTAACGTAAGATATGCT
The PBM binding z-score of the first is lower: -0.728 for the first, 0.701 for the second.

In the case of TCTTGTAGATCAAAGGTCAAGAAAGCCGAAGCCT, the PBM binding z-score is reported as 0.612.

tested on: PPARg homodimer (NR concentration 180 nM); assay: as above
Summary of the method: as §1

Going from CCTAGTTGGTCAAGGTCACGCACGCTATAGGTAC to GATACAGGGTCATCTAGAGGCCAGAGTATGGAAA, the PBM binding z-score rises from 3.73 to 3.91.

Going from AGTCAAAGTTCACTAGGTTACGTAAGATTCAGCT to CCAGACAGGTGAAAGGTAACTCACTCTGGTACGC, the PBM binding z-score falls from 1.99 to 1.28.

First: ATCTCTAGGTGAAAGTTCAGTGAATCCCGAGGAT
Second: CAAACTAGGTCAAGGTCAAATTCGGTTTGTGCCA
The PBM binding z-score of the first is lower: 1.52 for the first, 4.71 for the second.

First: CAAACTAGGTCACGAAAGGTCAAAATCGAATGAC
Second: CCTACTGGGCCAAGGTCATTGACCAGTCAAAGCA
The PBM binding z-score of the first is higher: 5.97 for the first, 1.94 for the second.

Compared with TTAACAAGGTGAAAGGTCGTTGATGCACGCCTTG, CCTGCTCGGTCAATGGTCAGCTAAAGCAGCTCGC is lower in PBM binding z-score: 2.13 for the first, -0.242 for the second.

Going from CGTCAAAGTTCAAGGTAATGTAACAGAAAGCAGC to CAAACTAGGTCAAAGGTCAAAGACGAGCCAACCA, the PBM binding z-score rises from 2.57 to 8.08.

First: CCTACTGGGCCATTGAGAGGTCATTGATCATATG
Second: CCTGCTAGTTCATGGTCAGCTAATCTACAGTATG
The PBM binding z-score of the first is higher: 2.14 for the first, -0.0541 for the second.

Going from TCTAGTTCGTCACGGAGGTCACACACGACGGGTA to AGAATGAGGTTAGCAAAGATCAGGGAAACGCTTG, the PBM binding z-score falls from 6.1 to -0.323.

Compared with TAGCCTAGGTCATTCAGGGGCTAGTATAGAAAGC, ACTCGGAGGACAAAGGTAAGAGCTACGCCAGTGA is lower in PBM binding z-score: 1.3 for the first, 0.21 for the second.

Compared with TCATATAGGTAATCAGGTGAAAGTCCGTAAGTTA, CCTACTGGGCCAAAGGTCATTGACTCCAATGCTC is higher in PBM binding z-score: 1.32 for the first, 2.5 for the second.

Going from AAATGTAGGTTAAGGGTCATTCAGGTTGGTTCGC to GGAACTAGGGCAAAGTTGATAGCATCTGTCGACG, the PBM binding z-score falls from 3.58 to 2.98.

First: CAAACTAGGTCAAGGGGTCAAAGTCCGCTTCCCG
Second: ATCGAAAGGTCGTGAGGTGAGTACACAGAAAGGC
The PBM binding z-score of the first is higher: 6.55 for the first, 2.45 for the second.

First: CGAACTAGTTCAAGGACAGTGAATCTCCGCACGC
Second: CCTGCTAGTTCAATGGTCAGCTAAAGCAGCTCGC
The PBM binding z-score of the first is higher: 0.151 for the first, 0.058 for the second.

Going from ATATGTAGGTTAGCGGGGGTCATTCAGACTAGGC to CGTCCAAGGTCAGCAGGTGAGTGAAAGCGACGTG, the PBM binding z-score falls from 3.57 to 3.15.

Compared with TAGCCTCGGTCATTGGGCCAGTATAGTACGCATC, GCTAGTTGGTCAGTAAATGGTCACACACCGGTCG is higher in PBM binding z-score: -0.222 for the first, 0.621 for the second.

Compared with AGACAAAGTTCAGGACGAGGTAACGTAAAGCACG, CGCACTAGGTCATTGACAGGACAGTGAATAGTAA is higher in PBM binding z-score: 1.38 for the first, 2.42 for the second.

First: ATGGAAAGGTCGTGAGGTGAGTATACAGAAAGGC
Second: ATATCTAGGTAAAAGTTCAGTGAATCCCGAGGAT
The PBM binding z-score of the first is higher: 2.23 for the first, 1.87 for the second.

Going from CCTACTGGGCCGAGGTCATTGATCAGTCAAAGCA to TTACCAAAGTGAAAGGTCGTTGATGCACGCCTTG, the PBM binding z-score falls from 2.05 to 1.39.

Going from CCTAGTAGGTTATGGGGCATTCAGGCAACGGTGA to AGTCAAAGTTCATCTGGGTAACGTAAGATATGCT, the PBM binding z-score rises from 1.28 to 2.39.

TCTTGTAGATCAAAGGTCAAGAAAGCCGAAGCCT showed a PBM binding z-score of 2.55.
